Assay outcomes: PubChem BioAssay, Broad Institute
Not all results are given here.
aSyn 5UTR act: Activators working through SNCA 5'UTR binding (MLPCN) | alpha-synuclein 5'UTR reporter, activators screen | activity score, % (tested at 7.5 µM), hits read low | hit rate 7.1% among 300,000; in the data active = activity score below about -60%
* hit, by the source's call; + = active, no number.

SMILES	aSyn 5UTR act
O=C1NC2(CCCCC2)C(=O)N1/N=C/c1ccccc1Br	-81.0*
CN(C)c1ccc(NC(=O)CSc2nc(N)c(C(=O)Nc3ccc(N(C)C)cc3)s2)cc1	-151.1*
CCC(C)c1ccc(NC(=S)NN2CCOCC2)cc1 (stereo not given)	-99.3*
Cc1nc2c(-c3ccc(Cl)cc3)cnn2c2c1CCC2	-122.5*
CCc1cc2c(N=Nc3c(O)[nH]c4ccccc34)ncnc2s1	-62.1*
COc1cccc2cc(C(=O)Nc3cccc(C)n3)c(=O)oc12	-166.6*
Cc1ccc(C(=O)NCCc2ccncc2)cc1	-113.8*
C#CCSc1ncc(-c2ccccc2)cn1	-100.6*
Cc1cc2ncn(/N=C/c3ccc([N+](=O)[O-])s3)c2cc1C	-117.3*
CN(C)c1ccc(CNc2ccc3c(c2)ncn3C(C)(C)C)cc1	-61.6*
O=C(O)c1cnn(-c2nc(-c3ccc(Br)cc3)cs2)c1C(F)(F)F	-96.0*
N#C/C(=C/c1ccc(N2CCCCC2)o1)C(=O)Nc1ccc2ccccc2c1	-110.0*
CCOc1ccc(Nc2ncnc3c2nnn3Cc2ccccc2)cc1	-79.2*
O=C(Oc1c(-c2ccccc2)c(=O)n2c3c(cccc13)CC2)c1cccc([N+](=O)[O-])c1	77.3
CCOC(=O)c1sc(=NC(=O)CCSc2ccccc2)n(C)c1C	-146.3*
O=[N+]([O-])c1cccc(N/N=C/c2cccc(O)c2O)c1	-110.3*
Cc1cc(C(=O)CSc2nncn2C)c(C)n1-c1ccccc1	-66.7*
OC(COc1ccc(CNCCc2ccc(C(F)(F)F)cc2)cc1)CN1CCCCC1 (stereo not given)	82.2
CCOc1ccc(N=C(/C(C(=O)C(=O)N2CCOCC2)=C(/O)c2ccccc2)c2ccccc2)cc1	-202.9*
O=C(NCc1cccs1)c1nc(-c2cccs2)no1	-100.4*
COCC(C)NC(=O)c1noc2c1CCc1cc(OC)ccc1-2 (stereo not given)	-132.7*
CC(C)c1ccc(NC(=O)NN2CCOCC2)cc1	-98.4*
O=C(NC(=S)Nc1ccc2nc[nH]c2c1)c1ccccc1	-115.8*
COC(=O)c1cccc(CSc2nnc(C)s2)c1	-81.9*
CC(C)(C)n1nc(-c2ccc(Cl)cc2)c2c(N)ncnc21	104.6
SMILES	aSyn 5UTR act
O=C(Nc1ccccc1F)Nc1ccccc1F	-238.8*
Cc1ccnc(SCC(=O)c2ccc(Br)cc2)c1C#N	-198.2*
CCOc1cnc(-c2ccc(Cl)cc2)o1	-105.1*
Oc1ccc(CN2CCN(c3ccccc3)CC2)c2cccnc12	79.5
COc1ccc2oc(=O)c(-c3csc(Nc4ccc(O)cc4)n3)cc2c1	-69.6*
O=C(CCCc1cccs1)Nc1nc2c(s1)CCCC2	-171.0*
Cc1cccc(NC(=O)Cc2c(F)cccc2Cl)n1	-103.2*
COc1cccc(/C=N/Nc2c(Cl)cncc2Cl)c1O	-119.9*
CCCNC(=O)c1cc(Cl)c(NC(=O)C2=CSCCO2)cc1OC	-135.9*
O=c1cc(N2CCN(c3ccccc3Cl)CC2)[nH]c(=O)n1Cc1ccc(F)cc1	-71.7*
Cc1ccc2c(c1)C(=O)C(=O)N2CCCOc1ccccc1	-67.5*
CC(=O)c1ccc(-n2c(C)ccc2-c2ccccc2)cc1	-108.8*
Fc1cc(F)c2nc(N3CCCC3)sc2c1	-92.8*
N=C(N)SCc1nc2ccccc2c(=O)n1-c1ccccc1	-94.9*
COc1ccc(N/C=C2/Sc3ccccc3NC2=O)cc1	-147.9*
COc1ccc(C(=O)Nc2nc3c(s2)Cc2cc(OC)ccc2-3)cc1	-108.7*
O=C(COc1ccccc1Br)Nc1ccc2c(c1)OCCCO2	-133.2*
COC(=O)/C(C#N)=C/c1c(N2CCN(c3ccccc3)CC2)nc2ccccn2c1=O	-65.0*
Oc1[nH]c2ccccc2c1N=Nc1ccccc1	-123.0*
CCc1ccc(N2Cc3ccccc3C2)cc1	-150.6*
O=C(Nc1ccc2c(c1)CCC2)Nc1ccc(F)cc1F	-129.0*
Nc1nnc(/C=C/c2ccccc2Cl)s1	-81.3*
Cc1cc(C(=O)N/N=C/c2c[nH]c3ccccc23)c(C)o1	-81.0*
Cc1nn(C)cc1/C=N/NC(=S)Nc1ccccc1	-136.7*
COc1ccc(/C=C/C(=O)C2C(=O)C=C(C)OC2=O)cc1O (stereo not given)	-242.7*
SMILES	aSyn 5UTR act
COc1ncnc2sc(-c3ccccc3)cc12	-168.0*
Cc1ccc(/C=C/C(=O)c2ccc(N3CCOCC3)cc2)s1	-133.2*
COCCNC(=O)/C(C#N)=C/c1ccc(OCc2ccccc2)cc1	-140.7*
Cc1cc(N2CCN(C)CC2)nc2ccc(NC(=O)c3ccccc3F)cc12	-123.0*
CCCc1ccc2oc(C(=O)NCCCN3CCOCC3)c(C)c2c1	-95.9*
CCOc1ccc(-c2nnc(-c3ccncc3)o2)cc1	-63.2*
O=C(NC(=S)Nc1ccccc1O)c1ccc(Cl)cc1Cl	-106.3*
C=CCn1c2ccccc2c(=O)c2cc(C#CC3(O)CCCCC3)ccc21	-169.6*
CC(=O)c1ccc(-n2c(CCC(=O)O)ccc2-c2cccs2)cc1	-98.7*
COc1cccc(-c2nc3n(n2)C(c2ccc4c(c2)OCO4)C(C(N)=O)=C(C)N3)c1 (stereo not given)	-111.2*
O=C(O)c1cc(N/N=C/c2ccc(OCc3ccccc3)cc2)ccc1Cl	-172.0*
O=C(CSCC(=O)Nc1ccccc1)N/N=C/c1c(O)ccc2ccccc12	76.3
Cc1ccc(NC(=O)c2ccccn2)c(Br)c1	-103.3*
Nc1cc(Cl)ccc1C(=O)OCC(=O)N1CCCC1	-69.5*
Cc1cc(C)c(-c2nc3ccccc3s2)[nH]1	-190.2*
COc1cccc(NC(=O)c2ccccc2Br)c1	-105.7*
CC1CCc2nc3sc4c(c3c(N)c2C1)CCCC4 (stereo not given)	-132.1*
CCCn1nnc(NC(=S)NC(=O)c2cccs2)n1	-101.9*
Cc1onc(-c2c(Cl)cccc2Cl)c1C(=O)Nc1nc(C(C)(C)C)cs1	79.6
Cc1ccc(NC(=O)/C=C/c2ccc([N+](=O)[O-])s2)cc1	-212.4*
CCC(=O)Nc1ccc(NC(=O)c2ccccn2)cn1	-87.8*
COc1ccc(-c2nnc(SCc3nc4ccccc4c(=O)[nH]3)o2)cc1	-69.7*
CN(C)CCn1c2ccccc2c2nc3ccc([N+](=O)[O-])cc3cc21	103.7
Cc1ccc2nc(NC(=O)COC(=O)c3ccco3)sc2c1	-96.9*
Cc1ccc2sc(NC(=O)C3CC3)nc2c1C	-73.0*
SMILES	aSyn 5UTR act
CCOC(=O)C1(Cc2cccc(Cl)c2)CCCN(C(=O)CN2C(=O)CSC2=O)C1 (stereo not given)	-75.1*
Cc1c(C(=O)NCCCN2CCCCC2)oc2ccc3c(c12)C(O)CC1(CCCCC1)O3 (stereo not given)	76.0
COc1ccc(OC)c(NC(=O)c2ccc(-c3csc(C)n3)cc2)c1	-84.4*
Cc1ccc(C(=O)C[n+]2ccc(Cc3ccccc3)cc2)cc1	60.7
O=C(COc1ccc(Br)cc1Br)NC1CCCC1	-112.8*
CCCC(=O)NC(c1ccccc1)c1ccc2cccnc2c1O (stereo not given)	65.4
Nc1nc(Nc2ccccc2)nc(N2CCCC2)c1[N+](=O)[O-]	-81.5*
CN1N=C(C(=O)N2CCc3c([nH]c4ccccc34)C2c2ccccc2Cl)CCC1=O (stereo not given)	-69.0*
Cc1ccsc1/C=N/Nc1ncnc2nc[nH]c12	-90.3*
CCOC(=O)C1CCCN(C(=O)c2cc3cc4ccc(OC)cc4nc3o2)C1 (stereo not given)	-100.7*
Fc1cccc2sc(Nc3nnc(-c4ccco4)o3)nc12	-109.1*
CCOC(=O)c1sc2nc(-c3cccnc3)ccc2c1N	-149.9*
